This is part of a sample that, as a whole, favours compounds with a hit. Of some 83,000 tested, about 20% had one in any assay.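 Results are percent growth after 48 hours of single-concentration exposure. 100 means growth as in untreated cells, lower positive values show inhibition; negative values down to -100 show cell death.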 Values without a mark were called inactive. Activity calls are given as the source filed them. How the source made its calls: active means growth percent below 10; inactive means the rest.
Tests used:
Assay in all cases: NCI-60 one-dose screen, 48 h (100 = growth as untreated, 0 = no growth, -100 = all killed)
HCT-15 colon = settings: 10 µM unless noted
HT29 colon = settings: 10 µM unless noted
SNB-75 CNS = settings: 10 µM unless noted
SNB-19 CNS = settings: 10 µM unless noted
U251 CNS = settings: 10 µM unless noted
PC-3 prostate = settings: 10 µM unless noted
SK-MEL-5 melanoma = settings: 10 µM unless noted
UACC-62 melanoma = settings: 10 µM unless noted
LOX IMVI melanoma = settings: 10 µM unless noted
EKVX NSCLC = settings: 10 µM unless noted
SN12C renal = settings: 10 µM unless noted
UO-31 renal = settings: 10 µM unless noted
TK-10 renal = settings: 10 µM unless noted
ACHN renal = settings: 10 µM unless noted
CAKI-1 renal = settings: 10 µM unless noted
A498 renal = settings: 10 µM unless noted
CCRF-CEM leukemia = settings: 10 µM unless noted
MOLT-4 leukemia = settings: 10 µM unless noted
SK-MEL-2 melanoma = settings: 10 µM
SK-MEL-28 melanoma = settings: 10 µM unless noted

| SMILES | growth (HCT-15 colon) | growth (HT29 colon) | growth (SNB-75 CNS) | growth (SNB-19 CNS) | growth (U251 CNS) | growth (PC-3 prostate) | growth (SK-MEL-5 melanoma) | growth (UACC-62 melanoma) | growth (LOX IMVI melanoma) | growth (EKVX NSCLC) | growth (SN12C renal) | growth (UO-31 renal) | growth (TK-10 renal) | growth (ACHN renal) | growth (CAKI-1 renal) | growth (A498 renal) | growth (CCRF-CEM leukemia) | growth (MOLT-4 leukemia) | growth (SK-MEL-2 melanoma) | growth (SK-MEL-28 melanoma) |
| --- | --- | --- | --- | --- | --- | --- | --- | --- | --- | --- | --- | --- | --- | --- | --- | --- | --- | --- | --- | --- |
| CNC(=O)CN1CCC(Oc2cc3c(Nc4cccc(Cl)c4F)ncnc3cc2OC)CC1 | 66.8% | 36.8% | 20.9% | 70.3% | 80.4% | 65.7% | 77.2% | 86.8% | 37.7% | 32.1% | 42.7% | 26.3% | 1.03% (active) | 8.22% (active) | 10.6% | 44.2% | 64.7% | 51.7% | – | – |
| CCN1CCN(c2cc(C)nc(N(CCCNc3ccnc4cc(Cl)ccc34)Cc3cccs3)n2)CC1 | 3.14% (active) | 1.82% (active) | -5.92% (active) | 12.5% | 0.735% (active) | 32.8% | -97.4% (active) | -19.8% (active) | -73.5% (active) | 42.3% | 39% | -76.1% (active) | -41% (active) | – | – | -13.7% (active) | 1.95% (active) | 5.24% (active) | -37.8% (active) | – |
| CCOc1cc2ncc(C#N)c(Nc3ccc(OCc4ccccn4)c(Cl)c3)c2cc1NC(=O)/C=C/CN(C)C | -0.289% (active) | -54.5% (active) | 34.1% | -44.2% (active) | 3.18% (active) | 9.27% (active) | 14.8% | -64.1% (active) | -67.8% (active) | 20.7% | -62.8% (active) | -85% (active) | 5.99% (active) | – | 5.2% (active) | 34.7% | 3.88% (active) | 19.9% | – | -79.5% (active) |
| Cc1cnc(NC(=O)Nc2cc(Br)c(C)cc2OC[C@@H]2CNCCO2)cn1 | 6.54% (active) | -6.22% (active) | 26.5% | 39.7% | 11.7% | 39.7% | -92.2% (active) | 12.2% | -78% (active) | 25.9% | 39.5% | -12.3% (active) | 28.8% | – | 1.9% (active) | 18.1% | 4.56% (active) | 2.6% (active) | – | -88.7% (active) |
| COc1cc(Nc2ncc(F)c(Nc3ccc4c(n3)N(COP(=O)(O)O)C(=O)C(C)(C)O4)n2)cc(OC)c1OC | 21.4% | -0.77% (active) | -95.5% (active) | 31.4% | 29.5% | 33.5% | 43.8% | 18.8% | -69% (active) | 32.7% | 22.8% | -23.9% (active) | -43.8% (active) | – | -54.1% (active) | -70.9% (active) | 29.9% | 29.6% | – | 45.6% |
| COc1ccc(Cl)c(Nc2nc3ccccc3nc2NS(=O)(=O)c2cccc(NC(=O)C(C)(C)N)c2)c1 | 44.9% | 27.7% | -20.2% (active) | 63.9% | 35% | 22.3% | 57.1% | 36.5% | 25.8% | 48.5% | 51.2% | 8.83% (active) | 29.8% | – | 29% | -33.2% (active) | 46.9% | 13.4% | – | 53.1% |
| Ic1ccccc1-c1ccccc1 | 112% | 114% | 95.3% | 101% | 105% | 99.9% | 111% | 100% | 103% | 120% | 101% | 85.5% | 106% | 109% | 111% | 89.8% | 90.1% | 101% | – | – |
| Cc1cc(-c2cc(O)ccc2Cl)cc2nnc(Nc3ccc(OCCN4CCCC4)cc3)nc12 | -78.5% (active) | -57.1% (active) | -90.8% (active) | -64.4% (active) | -74.5% (active) | -80.5% (active) | -84.9% (active) | -77.7% (active) | -63.9% (active) | -81.1% (active) | -79.2% (active) | -87.3% (active) | -82.1% (active) | -92.7% (active) | -83% (active) | -68.9% (active) | -51.9% (active) | -42.9% (active) | – | – |
| Cc1csc(-c2nnc(Nc3ccc(Oc4ncccc4-c4ccnc(N)n4)cc3)c3ccccc23)c1 | 37.6% | 10.1% | 61.9% | 43.3% | 37.7% | 59.9% | 54.1% | 21.1% | 25.7% | 64.8% | 52.1% | 32.4% | 39.7% | 38.8% | 50.8% | 56.1% | 25.1% | 32.3% | – | – |
| CC(=O)Nc1cccc(-n2c(=O)n(C3CC3)c(=O)c3c(Nc4ccc(I)cc4F)n(C)c(=O)c(C)c32)c1 | 45.4% | 5.59% (active) | 43% | 48.3% | 39.9% | 63.7% | 32.7% | -6.11% (active) | 14% | 46% | 49.7% | 12% | 21.8% | 42% | 27.1% | -34.4% (active) | 68.5% | 65.5% | – | – |
| CNC(=O)c1cc(Oc2ccc(NC(=O)Nc3ccc(Cl)c(C(F)(F)F)c3)c(F)c2)ccn1 | -18.1% (active) | -35.2% (active) | -68.8% (active) | 3.52% (active) | -44.4% (active) | 3.89% (active) | -95.9% (active) | -41.9% (active) | -89% (active) | -3.92% (active) | -40.4% (active) | -43.1% (active) | -3.33% (active) | 0.875% (active) | 1.01% (active) | -61.7% (active) | 1.42% (active) | -7.86% (active) | – | – |
| O=S1(=O)OC(c2ccc(O)c(Cl)c2)(c2ccc(O)c(Cl)c2)c2ccccc21 | 102% | 123% | 78.4% | 103% | 111% | 77.8% | 95.9% | 99.5% | 100% | 112% | 97% | 66.2% | 100% | – | 90.2% | 90.3% | 102% | 109% | – | 114% |

Reference: PubChem BioAssay (NCI)
